Screening results as filed in PubChem BioAssay.
nsP2pro inh – inhibitors of chikungunya virus nsP2 protease; Q8JUX6; FRET peptide cleavage, nsP2pro, fluorescence 1 h; Potency, µM (top dose mostly 24.9 µM), inactives show at the highest dose activity change, negative = inhibition, most hits filed as inhibitors; actives 1.1% (n = 31,000); AID 1964107; also: nearly all actives have a fitted effect of over 60% in size
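Enzyme 150 nM, substrate 2.5 uM (both final); Tris-HCl 10 mM pH 8.0 + 0.01% Tween 20; cpd up to 25 uM, 7 pts; 15 min preinc., 1 h RT; fluorescence ex 525/em 598.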
CHIKV nsP2 cell – secondary cell-based test for CHIKV nsP2 protease inhibitors | shares compounds with nsP2pro inh | cell-based CHIKV nsP2 protease reporter assay | Potency, µM (highest dose often 51.1 µM), without a hit: at the top dose activity change, negative = inhibition, hits mostly inhibitors | actives 10% (n = 450) | AID 1964100; also: nearly all actives have a fitted effect of over 70% in size
NSP2 full ctr – full-length CHIKV NSP2 protease inhibition, selectivity; actives 39% (n = 410); Full-length CHIKV NSP2 protease enzymatic counterscreen; shares compounds with nsP2pro inh; Potency, µM (highest dose often 50.7 µM), for inactives: at the top dose activity change, negative = inhibition, hits mostly inhibitors; also: nearly all actives have a fitted effect of over 65% in size
Furin counterscr – human furin inhibition, counterscreen for nsP2pro inhibitors; shares compounds with nsP2pro inh; Recombinant human furin enzymatic counterscreen, fluorogenic substrate; Potency, µM (titrated, usually from 50.6 µM), for inactives: top-dose activity change, negative = inhibition, hits mostly inhibitors; actives 6% (n = 410); AID 1964102
Target sequence (P09958 whole entry, looked up): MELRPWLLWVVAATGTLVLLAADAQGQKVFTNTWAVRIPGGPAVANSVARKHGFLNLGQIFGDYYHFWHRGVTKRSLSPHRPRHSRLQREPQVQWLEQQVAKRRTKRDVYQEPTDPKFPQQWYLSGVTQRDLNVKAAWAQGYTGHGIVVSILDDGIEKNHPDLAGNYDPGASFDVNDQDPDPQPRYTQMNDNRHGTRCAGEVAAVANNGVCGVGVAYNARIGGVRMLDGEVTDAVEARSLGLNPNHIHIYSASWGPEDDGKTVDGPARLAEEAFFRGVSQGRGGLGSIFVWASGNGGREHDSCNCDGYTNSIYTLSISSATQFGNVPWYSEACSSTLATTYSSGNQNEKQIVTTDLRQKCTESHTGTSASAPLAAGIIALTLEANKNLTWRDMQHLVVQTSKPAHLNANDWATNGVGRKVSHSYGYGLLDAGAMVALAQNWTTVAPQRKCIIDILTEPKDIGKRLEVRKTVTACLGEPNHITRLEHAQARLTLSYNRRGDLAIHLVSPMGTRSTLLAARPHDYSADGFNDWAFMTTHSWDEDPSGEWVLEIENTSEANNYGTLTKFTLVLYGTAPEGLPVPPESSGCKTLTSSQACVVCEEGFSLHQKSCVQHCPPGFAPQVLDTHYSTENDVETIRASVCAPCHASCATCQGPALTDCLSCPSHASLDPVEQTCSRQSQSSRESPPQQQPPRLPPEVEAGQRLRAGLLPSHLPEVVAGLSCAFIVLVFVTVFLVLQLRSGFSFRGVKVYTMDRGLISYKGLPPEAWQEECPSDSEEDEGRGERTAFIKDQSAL
nsP2 NS23 pep – selectivity test for CHIKV nsP2 protease inhibitors: endogenous NS2/3 peptide. Potency, µM (highest dose often 51 µM), for inactives: at the highest dose activity change, negative = inhibition, hits mostly inhibitors. shares compounds with nsP2pro inh. actives 34% (n = 410). Purified CHIKV nsP2 protease, endogenous NS2/3 peptide cleavage; also: nearly all actives have a fitted effect of over 55% in size
Papain counter – papain protease inhibition, counterscreen for nsP2pro inhibitors; actives 5% (n = 410); Potency, µM (doses to about 51 µM), for the others: top-dose activity change, negative = inhibition, most hits filed as inhibitors; AID 1964104; purified papain protease activity, enzymatic inhibition; shares compounds with nsP2pro inh
nsP2pro conf qHTS – confirmation of CHIKV nsP2 protease inhibitors | actives 43% (n = 410) | shares compounds with nsP2pro inh | CHIKV nsP2 protease enzymatic activity, qHTS | Potency, µM (top dose mostly 25.5 µM), for the others: top-dose activity change, negative = inhibition, most hits filed as inhibitors; also: nearly all actives have a fitted effect of over 75% in size
HCV NS3 4A cs – inhibits HCV NS3/4A protease in an nsP2pro selectivity counterscreen; shares compounds with nsP2pro inh; HCV NS3/4A protease biochemical counterscreen; Potency, µM (doses to about 50.9 µM), usual class: inhibitors; actives 20% (n = 410); AID 1964106; also: nearly all actives have a fitted effect of over 55% in size
* hit, by the source's call; i = inactive; ? = inconclusive; [ ] = remark or other dose. Many of the other results were omitted from the sample, so hits are more common in it than they were. Calls follow the shape of the full dose curve. % is scaled to controls: 0 for no effect and ±100 for the full control effect; potency is read from the fitted curve at half-maximal effect.

SMILES	nsP2pro inh	others
Cc1ccccc1C(=O)Nc1ccc2c(c1)CCCN2C(=O)c1cccs1	41%
COc1cc(C(=O)O)ccc1OC1OC(CO)C(O)C(O)C1O (stereo not given)	-3%
CN(C(=O)/C=C/c1ccoc1)[C@@H]1CC[C@@]2(O)[C@H]3Cc4ccc(O)c5c4[C@@]2(CCN3CC2CC2)[C@H]1O5	-6%
CC(C)(C)CNc1ncnc2ccc(-c3ccc(C(=O)O)o3)cc12	i
CC(=O)OC(CSC1CCC(=O)OC(C)CCC(=O)C1)C(=O)O (stereo not given)	?	CHIKV nsP2 cell=6%[33.5 µM];NSP2 full ctr=-5%[33.5 µM];Furin counterscr=-5%[33.5 µM];nsP2 NS23 pep=-11%[33.5 µM];Papain counter=-11%[33.5 µM];nsP2pro conf qHTS=?;HCV NS3 4A cs=?
O=C(c1ccsc1)N1CCC2(CC1)CN(C1CCC1)CC2CO (stereo not given)	-3%
N#CC1=C2SCN(C3CCCCC3)CN2C(=O)CC1c1ccc(F)cc1 (stereo not given)	?	CHIKV nsP2 cell=?;NSP2 full ctr=-2%;Furin counterscr=-7%;nsP2 NS23 pep=1.8µM*;Papain counter=-13%;nsP2pro conf qHTS=13µM*;HCV NS3 4A cs=i
O=C1c2ccccc2C(=O)N1Cc1ccccc1	-5%
COc1ccccc1N1CCN(C(c2ccc(Cl)cc2)c2nnc(-c3cccc(F)c3)o2)CC1 (stereo not given)	-13%
COC(=O)C1=CO[C@@H](O[C@@H]2O[C@H](CO)[C@@H](O)[C@H](O)[C@H]2O)[C@@H]2C(C)CC(=O)[C@]12O (stereo not given in full)	8%[10 µM]
COc1ccc(OC)c(C(O)C(C)N)c1 (stereo not given)	0%
CNc1oc(-c2cccc3cnccc23)nc1C#N	3%
O=C(O)C(=O)O	-7%
COc1cccc(CN2CCOCCNC(=O)CC2)c1	-12%
O=C(Nc1ccc(-c2nc3ccccc3[nH]2)cc1)Nc1ccc2c(c1)CCCO2	i
CCCCCCCC(=O)N[C@H](CN1CCCC1)[C@H](O)c1ccc2c(c1)OCCO2	-7%
Cc1ccc(CN2CC[C@H](c3nnc(-c4ccco4)o3)C2)o1	2%[39.2 µM]
CC(CCC(=O)O)[C@H]1CC[C@H]2[C@@H]3CC[C@@H]4C[C@H](O)CC[C@]4(C)[C@H]3C[C@H](O)[C@]12C (stereo not given in full)	-5%
COc1ccc(-c2ccc(=O)n(CC(=O)NCCc3ccccc3)n2)cc1OC	-1%
COc1ccc(C2Nc3ccccc3C(=O)N2Cc2ccc3c(c2)OCO3)cc1COc1c(C)cc(NC(C)=O)cc1C (stereo not given)	-8%
O=C1c2ccccc2NC(c2ccc(-c3ccc(F)cc3)o2)N1O (stereo not given)	-4%
Cc1cc(NC(=O)Nc2nnc(-c3cccnc3)s2)ccc1Cl	2%
CC1(C)CCC(C)(C)c2cc(Cn3cccn3)c(/C=C/c3ccc(C(=O)O)cc3)cc21	18%
CCOc1ccc(NC(=O)NCCCN2CCN(c3ccc(OC)cc3)CC2)cc1	-11%
Cc1ccc(-c2cc(C(=O)Nc3ccc(C(=O)O)cc3)c3ccccc3n2)cc1C	i
